A selection: hits, their analogues and other compounds. The true share with any hit is near 19%.
VP16 counter = inhibits Gal4-VP16 luciferase reporter, ROR gamma counter-screen; Drosophila S2 Gal4-VP16 UAS-luciferase, luminescence, 20 h; Potency, µM (top dose mostly 53.6 µM), hits mostly inhibitors; hit rate 3.5% among 310,000; AID 2546;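 also: Gal4-VP16 expression switched on by copper sulfate through the metallothionein promoter; nearly all actives have a fitted effect of over 50% in size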
TDP1 cell CPT = DT40-hTDP1 cell growth loss with CPT. chicken DT40 Tdp1-/-;hTDP1 cells + 20 nM CPT, ATP luminescence, 48 h. hit rate 12% among 420,000. Potency, µM (top dose mostly 46.2 µM), most hits filed as inhibitors; also: nearly all actives have a fitted effect of over 55% in size
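Cell growth measured by CellTiter-Glo luminescence after a minimum 48 h, 37 C compound exposure with 20 nM CPT in Tdp1-knockout DT40 cells stably expressing hTDP1, seeded 400/well; qHTS titration format.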
TDP1 inh = inhibitors of human tyrosyl-DNA phosphodiesterase TDP1; Potency, µM (titrated, usually from 130 µM), actives largely listed as inhibitors; hit rate 0.28% among 350,000; Q9NUW8; recombinant TDP1, AlphaScreen DNA substrate cleavage; also: nearly all actives have a fitted effect of over 40% in size
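Here, a 5' biotin and 3' phosphotyrosine-FITC DNA oligonucleotide reports Tdp1 activity: intact substrate bridges AlphaScreen beads, while cleavage leaves a 3' phosphate and drops signal. All incubations at room temperature.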
RORg inh = inhibitors of mouse ROR gamma transcriptional activity. Drosophila S2 Gal4-RORgamma UAS-luciferase reporter, 20 h. P51450. Potency, µM (titrated, usually from 53.6 µM), actives largely listed as inhibitors. hit rate 5.4% among 310,000; also: nearly all actives have a fitted effect of over 60% in size
Target sequence (P51450 whole entry, looked up, the tested form may be a part): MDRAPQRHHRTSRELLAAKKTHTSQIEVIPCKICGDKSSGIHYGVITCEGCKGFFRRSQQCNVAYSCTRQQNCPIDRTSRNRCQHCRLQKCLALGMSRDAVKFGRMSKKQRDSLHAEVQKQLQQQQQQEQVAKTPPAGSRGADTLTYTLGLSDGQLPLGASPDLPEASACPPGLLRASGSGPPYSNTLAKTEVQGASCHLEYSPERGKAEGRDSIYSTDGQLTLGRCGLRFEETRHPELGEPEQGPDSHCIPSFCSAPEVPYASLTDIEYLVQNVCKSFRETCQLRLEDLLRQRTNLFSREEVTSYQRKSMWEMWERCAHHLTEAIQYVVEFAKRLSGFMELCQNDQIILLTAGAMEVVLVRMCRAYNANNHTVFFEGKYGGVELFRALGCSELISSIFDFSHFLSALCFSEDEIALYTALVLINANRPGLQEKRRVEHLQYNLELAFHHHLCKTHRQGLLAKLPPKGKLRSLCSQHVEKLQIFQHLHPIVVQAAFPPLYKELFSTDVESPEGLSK
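Drosophila Schneider cells stably carrying a metallothionein-driven Gal4 DBD–ROR gamma fusion and a UAS-Photinus luciferase reporter were exposed to compound for 1 hr, then induced with copper sulfate (700 uM final) for 20 hr at ambient temperature before luminescence reading.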
TDP1 cell noCPT = qHTS for Inhibitors of human tyrosyl-DNA phosphodiesterase 1 (TDP1): qHTS in cells in absence of CPT. DT40 Tdp1-/- hTDP1 cells, no CPT, ATP luminescence, 48 h. hit rate 15% among 420,000. Potency, µM (titrated, usually from 46.2 µM), actives largely listed as inhibitors; also: nearly all actives have a fitted effect of over 55% in size
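Luminescent ATP content (CellTiter-Glo) served as the growth readout. Knockout chicken DT40 cells expressing human TDP1 were exposed to compounds without camptothecin for a minimum 48 hr at 37 °C.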
Of the large screens only hits and unclear results are named; the others gave an inactive call. Calls follow the shape of the dose curve; as a rule, active = well fitted curve in the direction sought with a large enough effect; inconclusive = small, poorly fitted or top-dose-only effect, or another doubt; inactive = no such curve, though single readings can be large; an effect the other way counts as inactive or inconclusive.

CN1/C(=C\C(=O)Nc2ccc(F)cc2)C(C)(C)c2ccccc21	VP16 counter inconclusive, TDP1 cell CPT inconclusive, RORg inh inconclusive, TDP1 cell noCPT inconclusive
CCN1C(=NCCOC)N[C@@H](c2cccc(C(F)(F)F)c2)C(C(=O)OC)=C1C	TDP1 cell CPT 21µM, RORg inh inconclusive, TDP1 cell noCPT 18µM
COc1cc(NC(=O)CSCc2cnn(-c3ccccc3)c2-n2cccc2)cc(OC)c1	TDP1 cell CPT inconclusive, RORg inh inconclusive, TDP1 cell noCPT 15µM
CN(CC(=O)Nc1ccc(F)c(F)c1F)C(=O)c1ccc(N2CCCC2=O)cc1	none (no result: VP16 counter, RORg inh)
Cc1ccc(Cl)cc1NC(=O)C(C)n1nnc2sc3c(c2c1=O)CCCC3 (configuration not stated)	TDP1 cell CPT 26µM, TDP1 cell noCPT 16µM (no result: VP16 counter, RORg inh)
CCc1nnc(NC(=O)CSc2nnc(CSc3nc(C)cc(C)n3)n2C)s1	none
CCCNC(=O)C(=O)c1cccn1-c1ccsc1C(=O)OC	none
O=[N+]([O-])/C(=C\Nc1ccc(F)cc1F)S(=O)(=O)c1ccccc1	none (no result: TDP1 inh)
COc1ccccc1N1CCN(C(=S)Nc2ccc(S(=O)(=O)N3CCOCC3)cc2)CC1	VP16 counter inconclusive, TDP1 cell CPT 18.4µM, TDP1 cell noCPT 14.6µM (no result: TDP1 inh)
CCOC(=O)C1CCCN(C(=O)Cn2nc(Cc3cccnc3)c3ccccc3c2=O)C1 (configuration not stated)	none
CN(Cc1ccc(C(C)(C)C)cc1)C(=O)c1ccc2c(=O)n3c(nc2c1)CCC3	TDP1 cell CPT 21µM, TDP1 cell noCPT 21µM (no result: VP16 counter, RORg inh)
O=C(Nc1ccc(Cl)cc1)C1CCCCN1S(=O)(=O)c1ccccc1 (configuration not stated)	TDP1 cell CPT inconclusive, TDP1 cell noCPT 7.3µM (no result: VP16 counter, RORg inh)
CC(C)(C(=O)N[C@H](CO)c1ccccc1)C(=O)N[C@H](CO)c1ccccc1	RORg inh 2µM (no result: TDP1 inh)
COc1ccccc1NS(=O)(=O)c1cc(NC(=O)c2ccc(NC(C)=O)cc2)ccc1N1CCOCC1	TDP1 cell CPT 2.31µM, TDP1 cell noCPT 5.8µM (no result: VP16 counter, TDP1 inh, RORg inh)
COc1ccc(N2CCN(C(=O)c3ccc4c(=O)n5c(nc4c3)CCCCC5)CC2)cc1	TDP1 cell noCPT inconclusive (no result: TDP1 inh)
CC(C(=O)Nc1cc(C(F)(F)F)ccc1Cl)n1nnc2sc3c(c2c1=O)CCCC3 (configuration not stated)	TDP1 cell CPT 23µM, TDP1 cell noCPT 16µM (no result: VP16 counter, RORg inh)
COc1ccc(-c2n[nH]c(=S)n2-c2ccccc2C)cc1	VP16 counter 6.3µM, RORg inh 5.6µM (no result: TDP1 inh)
COc1ccc(Cn2c(-c3ccc(C)cc3)nc3c(c(=O)c4ccccc4n3C)c2=O)cc1	TDP1 cell CPT 15µM, TDP1 cell noCPT inconclusive (no result: TDP1 inh)
C[C@@H]1CN([C@@H](C)CO)C(=O)c2cc(NC(=O)Nc3ccc4c(c3)OCO4)ccc2O[C@H]1CN(C)S(=O)(=O)c1cn(C)cn1	none (no result: VP16 counter, RORg inh)
O=C(NC(=S)NCC1CCCO1)c1cccs1 (configuration not stated)	VP16 counter inconclusive, RORg inh 14µM
CCc1ccccc1N(CC)C(=O)C1CCN(c2ncnc3c2nc2n3CCCCC2)CC1	TDP1 cell CPT 8.2µM, TDP1 cell noCPT 4.11µM
COc1ccc(/C=N/c2oc(-c3ccccc3)cc2C#N)cc1	none
O=C(NCCS(=O)(=O)N1CCN(c2ccc(F)cc2)CC1)c1cc(=O)c2ccccc2o1	TDP1 cell CPT inconclusive, TDP1 cell noCPT inconclusive (no result: VP16 counter, RORg inh)
Cc1cccc(Nc2nnc(SCC(=O)Nc3ccc(C(=O)O)cc3)s2)c1	VP16 counter inconclusive
O=C(Nc1ccc(Cl)cc1)c1cc(S(=O)(=O)N2CCCCC2)ccc1N1CCOCC1	TDP1 cell noCPT inconclusive (no result: VP16 counter, TDP1 inh, RORg inh)
Cc1ccc(N=Cc2cc(Cl)cc(Cl)c2O)nc1	VP16 counter inconclusive, TDP1 cell CPT inconclusive, RORg inh inconclusive
Cc1oc(-c2cccc(Cl)c2)nc1CN1CCCC(C(=O)NCc2ccc(F)cc2)C1 (configuration not stated)	TDP1 cell CPT 5.8µM, TDP1 cell noCPT 5.8µM (no result: VP16 counter, RORg inh)
Cc1ccc(S(=O)(=O)N2CCN(c3ccc4nnc(-c5ccccc5)n4n3)CC2)cc1	TDP1 cell CPT inconclusive, TDP1 cell noCPT inconclusive
CC(=O)N1CCN(C(=O)c2cc(-c3cccc4ccccc34)nc3ccccc23)CC1	TDP1 cell CPT 15µM, TDP1 cell noCPT 16µM
COc1ccc(Cn2c(SCc3ccc(C)cc3)nc3cc(OC)c(OC)cc3c2=N)cc1Cl	VP16 counter 1.4µM, TDP1 cell CPT 4.1µM, RORg inh 4µM, TDP1 cell noCPT 2.3µM
Cc1ccc(N/N=C/c2ccc(N3CCOCC3)cc2)cc1C	TDP1 cell CPT 23.1µM, RORg inh inconclusive, TDP1 cell noCPT inconclusive
Cc1nc([N+](=O)[O-])c(Br)n1CC(=O)c1cccc([N+](=O)[O-])c1	TDP1 cell CPT 15µM, TDP1 cell noCPT 16µM

Bioassay records as filed in PubChem.
